According to PubChem BioAssay AID1259415 (National Center for Advancing Translational Sciences (NCATS), 2018):
Screen size: about 410,000 compounds; about 18,000 (4.4%) were called active. Another 7% or so got no clear call; they are omitted. The entries come from a sample that favours actives as a whole. Values without a mark were called inactive. Rule as the data show it: active = activity change below about -60%; inconclusive = no clear call, values can overlap the other calls; inactive = above about -39%.

Test: qHTS Assay for inhibitors of the human cytomegalovirus (HCMV)
Details: HFF cells, HCMV-luciferase reporter, 72 h; at 57.5 µM; active compounds read low
Summary of the method: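 Steps: HFFs plated, 16 h 37C; compounds added; HCMV-luciferase added to MOI 1 PFU/cell; 72 h 37C; OneGlo reagent, 5 min room temperature; luminescence read, normalized to controls.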
% is scaled to controls: 0 for no effect and ±100 for the full control effect.

SMILES	activity change, negative = inhibition
CCCC(O)(CCC)C(=O)NN(C(=O)CCl)c1cccc(C)c1	-101% (active)
CCOC(=O)C1=C(N)N(c2ccc(C)cc2)C2=C(C(=O)CCC2)C1c1cccs1 (stereo not given)	-86.5% (active)
Cc1cccc(C(=O)Nc2ccc(-c3nc4ccccc4s3)c(C)c2)c1	55.1%
COC(=O)c1sccc1S(=O)(=O)N(CC(=O)Nc1ccc(C)c(F)c1)c1ccc(C)c(C)c1	-9.21%
COc1ccc(NC(=O)CN(C)C(=O)c2cc(C3CC3)nn2-c2ccccc2)cc1	-100% (active)
Cc1ccc(-c2cnc(NCc3ccc(C(C)C)cc3)n2C)cc1	-37.1%
Cc1cc(C)c(-c2csc(NC(=O)CCCc3nc4ccccc4c(=O)[nH]3)n2)c(C)c1	-72.6% (active)
Cc1ccc(-n2ncc3c(N4CCC(C(N)=O)CC4)ncnc32)cc1	80.5%
CCc1ccccc1NC(=O)Cn1c(=O)n(-c2cccc(C)c2)c(=O)c2c1c1cc(OC)ccc1n2C	-23.1%
O=C(CSc1oc(-c2ccc(F)cc2)nc1S(=O)(=O)c1ccc(Br)cc1)NC1CCCCC1	5.22%
COC(=O)c1ccc(NC(=O)CCc2c(C)nc3c(c(C)nn3-c3ccc(C)cc3)c2C)cc1	-19.7%
CC(C)CC(NS(=O)(=O)c1ccc2c(c1)oc(=O)n2C)C(=O)NCc1ccccc1Cl (stereo not given)	-14.5%
Cc1cc2n(n1)C(c1cc(C(C)(C)C)c(O)cc1O)Nc1ccccc1-2 (stereo not given)	-23.1%
Cc1ccc2nc(COc3ccc(NC(=O)COc4ccccc4F)cc3)cc(=O)n2c1	20.4%
Cc1ccc(S(=O)(=O)Nc2ccc(F)c(S(=O)(=O)N3CCOCC3)c2)cc1	11.9%
N#Cc1ccc(CSc2nnc(-c3ccccn3)n2-c2ccc(Cl)cc2)cc1	-9.16%
O=C(COc1ccccc1F)OCc1cc(=O)n2nc(C3CCCCC3)sc2n1	11.6%
C=C(C)CSc1nc(N)c2c3c(sc2n1)CCC3	31.9%
O=C(NCc1ccco1)/C(=C\c1cccc([N+](=O)[O-])c1)NC(=O)c1ccco1	-72% (active)
COc1ccc(CCNC(=O)CCc2c(C)nc3c(c(C)nn3-c3ccc(C)c(C)c3)c2C)c(OC)c1OC	22.2%
COc1ccc(CCNc2nc(-c3ccc(F)cc3)cc(C(F)(F)F)n2)cc1OC	-24.7%
COc1ccc(CNC(=O)CSc2nc3ccccc3nc2Cc2ccccc2)cc1	-15%
Cc1nonc1C1CCCN1Cc1nc(-c2ccc(F)cc2F)oc1C (stereo not given)	-69.4% (active)

SMILES	activity change, negative = inhibition
CCOCCN(C=O)c1cccc(OC)c1	18%
COc1ccc(NS(=O)(=O)c2ccc(NC(C)=O)cc2)cc1OC	-79.8% (active)
CN1CCN(S(=O)(=O)c2ccc(N3CCN(c4ccccc4O)CC3)c([N+](=O)[O-])c2)CC1	-9.97%
COc1ccc(CCNC(=O)Cn2c(=O)n(-c3ccccc3)c(=O)c3c(C)c(C)sc32)cc1OC	-11.6%
Cc1ccc(S(=O)(=O)N(C)C)cc1NC(=O)COC(=O)/C=C/c1cccs1	-32.1%
CCOC(=O)Cn1c(CN(Cc2ccccc2)Cc2ccccc2)nc2c1c(=O)[nH]c(=O)n2C	31.2%
CC(C)Nc1ncnc2c1ncn2[C@H]1CN(Cc2ccncc2)C[C@@H](CO)O1	23.6%
O=C(NCCCO)C(=O)Nc1c2c(nn1-c1ccccc1)CSC2	-2.71%
Cc1ccc(-n2c3nc(=O)[nH]c(=O)c-3cc3c(Cl)cccc32)cc1	-14.6%
CCN1CCN(c2nc(Nc3cc(OC)ccc3OC)nc(Nc3cc(OC)ccc3OC)n2)CC1	-64.4% (active)
CCOC(=O)c1cc(-c2ccccc2)n(CCC(=O)Nc2ccccc2CC)c1C	30.9%
Cc1c(Cl)cccc1NC(=O)CSc1ccc(-c2cccnc2)nn1	-12.1%
CCOc1ccc(CNC(=O)C2CCCN(c3nnc(C)c4c(C)n(-c5ccccc5)nc34)C2)cc1 (stereo not given)	-67.7% (active)
Cc1ccc(NC(=O)CC2C(=O)N(Cc3ccccc3)C(=S)N2NC(=O)c2cccc(F)c2)c(C)c1 (stereo not given)	-70.8% (active)
Cc1cc(C)n2nc(CNS(=O)(=O)c3c(F)c(F)c(F)c(F)c3F)nc2n1	0%
CCOc1ccc(-c2cc3c(=O)n(CC(=O)NCc4ccc(OC)cc4)ccn3n2)cc1	78.4%
CC1CCCN(S(=O)(=O)c2ccc3[nH]c(=O)cc(C(=O)NCCc4ccc(Cl)cc4)c3c2)C1 (stereo not given)	-16.9%
Cn1c(=O)c2c(nc(SCC(=O)Nc3ccc(F)cc3)n2Cc2ccc(Cl)cc2)n(C)c1=O	-3.29%
CCOC(=O)C1SC2(C(F)(F)C(F)F)CC1(O)c1c(c(OC)c3occc3c1OC)O2 (stereo not given)	-23.2%
O=S(=O)(c1cnccc1N1CCN(/N=C/c2ccc(Br)cc2)CC1)N1CCCCC1	-6.47%
Cc1ccc(Cn2c(=O)n(CCCC(=O)NCc3ccccc3Cl)c(=O)c3ccccc32)cc1	20.2%
Cc1ccc(CC(=O)Nc2cccc(C#N)c2)cc1	6.08%
